In the library only some 7.1% were active in any assay of this set; here they are far more common.
PTK2B oligo ant = Pyk2 (human) oligomerization antagonism | Q14289 | Q293 cells, Pyk2 FERM NanoBiT luminescence; hits give low values | z-score (the deposit names both 25 µM and 10 µM) | hit rate 0.83% among 99,000 | AID 1347419;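 active = Z-score of -3 or lower, scaled per plate to the spread of control and sample wells; inactive = z-score above -3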;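 note: negative z-score means lost luminescence so less FERM oligomerization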
Cav3 T inh = human Cav3.2 channel inhibition, primary screen | hit rate 4% among 100,000 | Cav3.2-expressing cells, Fluo-4 calcium fluorescence FDSS; hits give low values | B-score at 10 µM;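 active = single-dose well whose peak fluorescence ratio is a statistical outlier from its plate by either plate-standardised score or position-corrected B-score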
M1 antagonist = blocks the rat M1 muscarinic receptor response to acetylcholine. P08482. CHO-M1 cells, Fluo-4 calcium, ACh EC80 antagonist mode; hits give low values. B-score at 10 µM. hit rate 3.4% among 64,000;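 active = calcium fluorescence response, raw or row-and-column corrected B-score, differing from the plate sample mean either way at a set confidence level, mostly lower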
Target sequence (P08482 whole entry, looked up): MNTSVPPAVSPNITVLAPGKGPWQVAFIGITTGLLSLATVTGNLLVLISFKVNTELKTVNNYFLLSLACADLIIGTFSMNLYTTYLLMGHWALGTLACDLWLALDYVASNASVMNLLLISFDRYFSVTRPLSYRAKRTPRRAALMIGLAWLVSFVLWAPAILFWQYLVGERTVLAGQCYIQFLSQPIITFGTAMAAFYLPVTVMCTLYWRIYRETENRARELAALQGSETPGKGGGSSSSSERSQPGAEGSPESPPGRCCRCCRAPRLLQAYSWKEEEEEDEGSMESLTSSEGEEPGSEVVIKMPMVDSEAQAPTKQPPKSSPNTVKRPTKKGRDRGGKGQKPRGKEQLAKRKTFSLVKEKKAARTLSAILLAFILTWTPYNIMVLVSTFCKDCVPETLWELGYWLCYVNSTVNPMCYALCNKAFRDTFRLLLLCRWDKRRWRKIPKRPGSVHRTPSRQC
M1 ag = M1 muscarinic receptor agonism; CHO-M1 cells, Fluo-4 calcium fluorescence, agonist mode; hits give high values; B-score at 10 µM; hit rate 3% among 64,000; AID 626;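 active = fluorescence rise, raw or as B-score row- and column-corrected plate score, outside the 99.7% band of its plate's samples, either direction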
* = called active by the depositor; nt = no result shown.

SMILES | PTK2B oligo ant | Cav3 T inh | M1 antagonist | M1 ag
CN1CCN(c2nc(-c3ccccc3)cc(C(F)(F)F)n2)CC1 | -1.1 | -0.55 | nt | nt
O=C1CSC(c2ccccc2F)N1c1cc(Cl)ccc1O (centres undefined) | -1.2 | -3.7* | nt | nt
Cc1ccc(-c2nnc(SCC(=O)N3CCCC3)o2)cc1 | 0.99 | 0.2 | -0.027 | -0.21
N#CC1=C(N)NC(SCC(=O)Nc2ccccc2)=C(C#N)C12CCCCC2 | -0.64 | -5* | nt | nt
Cc1ccc2c(CN3CCN(CCO)CC3)cc(=O)oc2c1C | -3.5* | 0.33 | nt | nt
CCC(=O)N1CCN(c2ccc(Cl)cc2NC(=O)c2ccc(N3CCCC3)c([N+](=O)[O-])c2)CC1 | -0.48 | 0.96 | nt | nt
C/C(CCc1ccc2c(c1)OCO2)=N\N=C(/N)SC1CC(=O)N(c2ccc(Cl)cc2)C1=O (centres undefined) | 0.83 | -4.1* | nt | nt
Nc1nonc1-c1noc(CCCCCN2C(=O)c3ccccc3C2=O)n1 | 0.24 | -1.2 | -0.45 | -0.09
N#C/C(=C\c1ccco1)C(=O)NCC1CCCO1 (centres undefined) | 0.25 | nt | nt | nt
CCOc1nc(C)ccc1-c1noc(-c2ccccn2)n1 | -0.41 | 0.38 | 0.15 | -0.23
Cc1cc(=O)oc(C)c1C(=O)N1CCN(C(c2ccccc2)c2ccccc2)CC1 | -1.2 | 1.9 | -0.71 | -0.092
CCC1Oc2ccc(C)cc2N(CC(=O)N(Cc2cccnc2)Cc2ccc(C)o2)C1=O (centres undefined) | -0.89 | 0.53 | -1.5 | 4.4*
O=C(CN(C(=O)CSc1nc2ccccc2o1)c1cccc(F)c1)NC1CCCCC1 | -0.46 | -5.6* | nt | nt
CCCCn1c(=O)n(CC(=O)Nc2ccc(OC)c(Cl)c2)c(=O)c2c1nc(CO)n2CCC | -0.62 | -5.5* | nt | nt
S=C1NC[C@H](CC2CCCCC2)N1CC1CCCCC1 | nt | 0.1 | nt | nt
CCn1c(SCC(=O)Nc2nc3ccc(C)cc3s2)nc2c(c1=O)SC(C)C2 (centres undefined) | -3.6* | -0.46 | 0.028 | 0.022
CC(=O)c1c(C)[nH]c(C(=O)N2CCN(c3cc(Cl)ccc3C)CC2)c1C | -0.98 | -0.69 | nt | nt
Cc1cccc(C(=O)N2CCN(c3ccc(C(F)(F)F)cn3)CC2)c1C | 0.67 | -4.7* | nt | nt
FC(F)(F)c1cc(-c2ccco2)nc(NCc2cccnc2)n1 | 0.06 | nt | 0.75 | -1.1
COc1ccc(OC)c(NC(=S)NCCC(c2ccccc2)c2ccccc2)c1 | -1.1 | -7.8* | nt | nt
CN(Cc1ccccc1)c1oc(-c2ccco2)nc1C#N | -1.1 | -4.2* | -0.41 | 0.73
Cc1[nH]n(-c2ccccc2)c(=O)c1C1(C(F)(F)F)C(=O)N(c2ccc(F)cc2)C2=C1C(=O)CC(C)(C)C2 (centres undefined) | 0.05 | 2.1 | nt | nt
CN(c1ccc(C(=O)NCCSCc2ccccc2)cc1)S(=O)(=O)c1ccccc1 | 0.96 | -3.3 | nt | nt
N#Cc1nc(COc2ccccc2)oc1N1CCCCC1 | nt | -6* | -0.23 | 0.045
COc1ccc(Cl)cc1Nc1nc(C)cc(C)c1C(N)=O | 0.77 | nt | nt | nt
SMILES | PTK2B oligo ant | Cav3 T inh | M1 antagonist | M1 ag
O=C(Nc1nc2ccccc2s1)C1CC(=O)N(c2ccc(Cl)cc2)C1 (centres undefined) | -0.15 | -4.7* | nt | nt
N#C/C(=C(/O)C(Cl)c1ccccc1)c1nc2ccccc2s1 (centres undefined) | -1.6 | -5.3* | nt | nt
Cn1c(COc2ccc(Cl)cc2)nnc1SCc1ncc(-c2ccccc2)o1 | 0.68 | -9.9* | -0.03 | 0.028
Cc1nn(Cc2ccccc2Cl)c(C)c1NC(=O)c1nc2ncccn2n1 | -1.4 | 0.093 | nt | nt
CCN1CCCC1CN(Cc1cc2ccc(C)c(C)c2[nH]c1=O)C(=O)Nc1ccccc1OC (centres undefined) | 0.84 | 0.77 | 0.35 | -0.048
Cc1cc(NC(=O)c2cc(C(C)C)on2)nn1Cc1ccc(Cl)cc1 | nt | -7.1* | nt | nt
O=C(Nc1ccc2cn[nH]c2c1)c1ccc(Cl)c(S(=O)(=O)N2CCOCC2)c1 | 0.62 | nt | nt | nt
CCC(=O)Nc1ccccc1Nc1cc(C#N)c(C#N)cc1[N+](=O)[O-] | -0.61 | 0.27 | nt | nt
O=C(NCc1ccccc1)c1ccc(CN(c2ccccn2)S(=O)(=O)c2ccccc2)cc1 | 0.3 | 2 | nt | nt
COc1ccccc1N1CCN(CC(=O)Nc2ccc(Cl)c(C(F)(F)F)c2)CC1 | 1.8 | -4.2* | nt | nt
CC(C)Cn1c(SCc2nnc(-c3cccs3)o2)nc(O)cc1=O | 0.78 | -0.2 | 1.2 | -0.34
CC(C)c1ccc(C2C3=C(CC(C)(C)CC3=O)NC3=C2C(=O)c2ccccc23)cc1 (centres undefined) | -3* | -2.2 | nt | nt
CCc1c(C)nc2ncnn2c1Nc1ccc(C)c(C)c1 | 0.44 | -0.69 | nt | nt
COc1ccc(CN(C(=O)CSc2nnc(-c3ccc(F)cc3)o2)c2ccc(F)cc2)cc1 | -2.1 | -6.5* | 0.019 | 0.36
N#Cc1nc(Cc2cccc3ccccc23)oc1N1CCCCC1 | -1 | -0.13 | 0.41 | 0.03
CCOC(=O)/C=c1\s/c(=C\c2c(OC)ccc3ccccc23)c(=O)n1CC(=O)NCC1CCCO1 (centres undefined) | -2.5 | -5.7* | nt | nt
Cn1c(SCc2cnc(-c3ccccc3)s2)nnc1C1COc2ccccc2O1 (centres undefined) | 0.23 | -4.9* | 1.6 | 1.9
Cc1ccc(S(=O)(=O)Cc2ccc(C(=O)N3CCCCCC3)o2)cc1 | nt | 0.7 | -0.66 | -1.2
CC(C)n1c(SCC(=O)Nc2nc3c(s2)CCCC3)nc2c1c(=O)n(C)c(=O)n2C | -3 | -2.2 | nt | nt
Cc1cc(NC(=O)CSc2c(C)[nH]c3ccccc23)no1 | nt | -5.6* | -0.093 | -0.76
NC(=O)NC(Cc1ccccc1)c1ccccc1 (centres undefined) | 1.3 | 0.95 | -0.24 | 2.3*
CCCN(CCC)S(=O)(=O)c1ccc(C(=O)NNc2nc(-c3ccccc3)c3cc(Br)ccc3n2)cc1 | 0.17 | nt | nt | nt
COc1ccc(S(=O)(=O)Nc2ccccc2C(=O)NCc2ccco2)cc1Br | -0.2 | -3.8* | -0.88 | -1.7
CCc1ccc(N(C(C)=O)C2C=CS(=O)(=O)C2)cc1 (centres undefined) | 0.97 | -0.014 | 0.0096 | 0.56
Cn1c(=O)c(C(=O)CN2CCCc3ccccc32)c(N)n(Cc2ccccc2)c1=O | 0.92 | -4.1* | 0.073 | -0.22
SMILES | PTK2B oligo ant | Cav3 T inh | M1 antagonist | M1 ag
COc1ccc(N(CC(=O)Nc2ccc3c(c2)OCO3)S(=O)(=O)c2ccccc2)c(OC)c1 | -3.2* | -2.6 | -1.2 | 0.74
N=c1n(CCN2CCCCC2)c2ccccc2n1CC(O)c1ccc(Cl)c(Cl)c1 (centres undefined) | 0.83 | -2.6 | nt | nt
COc1ccc(C(=O)NNC(=S)NC(=O)c2ccco2)cc1 | 2.4 | -5.5* | nt | nt
O=C(Nc1ccc(Cn2cccn2)cc1)c1ccc(COc2ccc(Br)cc2)cc1 | -0.11 | -0.46 | nt | nt
Cc1nn(Cc2cccc(C(=O)Nc3ccn(Cc4ccccc4F)n3)c2)c(C)c1[N+](=O)[O-] | -0.13 | -4.3* | nt | nt
O=C(CCNC(=O)c1ccc(Br)o1)NCc1ccccc1Cl | -0.03 | 0.061 | -0.84 | 0.13
Cc1ccc(Cn2c(SCCN3CCOCC3)nc3c2c(=O)n(C)c(=O)n3C)cc1 | -0.09 | 0.31 | -0.46 | 0.22
O=C(CCC1N=C2c3ccccc3N=C(SCc3ccccc3Cl)N2C1=O)NCc1ccco1 (centres undefined) | 0.68 | -4.2* | -0.12 | -0.45
CSc1nnc(-c2cccs2)n1-c1ccccc1 | -0.67 | 0.044 | 0.44 | 0.62
CCOC(=O)CNc1c(-c2ccc(O)cc2)nc2ccc(Cl)cn12 | -0.32 | -1 | -1.4 | 7.8*
